PINK1 modulator = PINK1 expression modulation. AID 624263. 410,000 compounds, 0.2% hits. PINK1 immunofluorescence, high-content cytometry, 24 h. Potency, µM (doses to about 76.6 µM), for inactives: at the top dose activation (PINK1 increase), usual class: activators; active = well fitted activation curve with a large enough effect; inconclusive = small, poorly fitted or top-dose-only effect; cell line not stated here; also: potency is read from the fitted curve at half-maximal effect; % of control where 0% means no effect; nearly all actives have a fitted effect of over 65% in size
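Stable cell line treated 24 h with compounds at 5 concentrations (CCCP controls), then fixed and immunostained for PINK1 plus nuclear and cell stains; PINK1 immunofluorescence quantified by laser-scanning microplate cytometry.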
ATXN2 expr inh = ATXN2 expression inhibition. HEK-293 ATXN2-luciferase reporter, luminescence, 24 h. Potency, µM (titrated, usually from 57 µM), for inactives: at the highest dose activity change, negative = inhibition, usual class: inhibitors. 360,000 compounds, 0.72% hits. AID 1745845; also: potency is read from the fitted curve at half-maximal effect; % is scaled to controls: 0 for no effect and ±100 for the full control effect; nearly all actives have a fitted effect of over 55% in size
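ATXN2-luciferase reporter cells (luciferase flanked by upstream and downstream ATXN2 gene portions) were treated 24 h at 37 °C with compounds at up to 57 uM. SteadyGlo luminescence gave expression; GF-AFC fluorescence gave viability.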
SW480 rerep = induces DNA re-replication in SW480 colon adenocarcinoma cells; SW480 DNA re-replication, Hoechst DNA content imaging, 48 h; Potency, µM (titrated, usually from 46.1 µM), without a hit: top-dose re-replication activation, usual class: activators; 340,000 compounds, 1.8% hits; also: potency is read from the fitted curve at half-maximal effect; % of control where 0% means no effect; nearly all actives have a fitted effect of over 55% in size
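Per well, 250 cells were exposed to pinned compound for 48 hr. Nuclear DNA was visualised with Hoechst (40 min, 37 C) and total object intensity recorded by fluorescence scanning.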
MCF10A rerep = inducers of DNA re-replication in MCF 10A breast cells; MCF 10A DNA re-replication, Hoechst nuclear intensity, 48 h; Potency, µM (highest dose often 46.1 µM), without a hit: at the top dose activity, positive = re-replication, hits mostly activators; 350,000 compounds, 2.9% hits; also: potency is read from the fitted curve at half-maximal effect; % of control where 0% means no effect; nearly all actives have a fitted effect of over 50% in size
S2 tox = reduces viability in counter-screen for ATXN expression inhibitors. S2 cells (HEK-293 line with an ATXN2-luciferase reporter) viability, CellTiter-Fluor protease fluorescence, 24 h. Potency, µM (doses to about 56.7 µM), actives largely listed as cytotoxic. 400,000 compounds, 0.49% hits. AID 651635; also: potency is read from the fitted curve at half-maximal effect; nearly all actives have a fitted effect of over 40% in size
IL-1B inflam inh = inflammasome signaling inhibition, IL-1 beta readout | AID 743279 | 360,000 compounds, 4.7% hits | activity change, % at 57.5 µM | THP-1 LPS/ATP IL-1B secretion, AlphaLISA, 16 h; stronger effect = lower value; in the data active = activity change below about -50%; inconclusive = mostly about -30% to -49%; also: % is scaled to controls: 0 for no effect and ±100 for the full control effect
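THP-1 cells pretreated 1 hr with compounds (up to 57.5 uM final), then stimulated with LPS (250 ng/mL final) plus ATP (1.25 mM final); secreted IL-1B measured by AlphaLISA after 16 hr, decreased signal indicating inhibition.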
* = called active by the depositor; i = inactive; ? = inconclusive; · = no result shown; ! = a repeat was not active; [ ] = another dose, or the depositor's remark. A selection: hits, their analogues and other compounds. The true share with any hit is near 7.1%. Unless noted, calls follow the shape of the dose curve; as a rule, active = well fitted curve in the direction sought with a large enough effect; inconclusive = small, poorly fitted or top-dose-only effect, or another doubt; inactive = no such curve, though single readings can be large; an effect the other way counts as inactive or inconclusive.

SMILES | PINK1 modulator | ATXN2 expr inh | SW480 rerep | MCF10A rerep | S2 tox | IL-1B inflam inh
CN(CCO)C1=NS(=O)(=O)c2cc([N+](=O)[O-])ccc21 | 0% | -10% | ? | ? | i | 16
CC(=O)Nc1ccc2nc(CN3CCC(CO)(CCc4ccccc4)CC3)ccc2c1 | 2% | -14% | 0% | 18µM* | i | -10
O=C(c1sc2cc(F)ccc2c1Cl)N1CCN(c2cccc(Cl)c2)CC1 | 29% | -1% | -6% | ? | i | 9
O=C1NC(=Nc2cccnc2)S/C1=C\c1cccc(F)c1 | 14% | 6% | -2% | ? | i | 33
O=c1cc(CCl)nc(Cc2c(Cl)cccc2Cl)[nH]1 | -1% | ? | ? | 18µM* | ? | -23
COc1ccc(OC)c(Nc2cc(-c3ccccc3)nc(N)n2)c1 | 6% | 2% | 2.6µM* | 0.65µM* | ? | -25
CCOc1ccc(C(=O)Nc2ccc3oc(-c4cccc5ccccc45)nc3c2)cc1 | 4% | · | · | · | · | ·
Cc1cnc(C)c(-c2cc(F)cc3c2OC(CNC(=O)Cc2c(C)noc2C)C3)n1 (stereo unspecified) | 0% | · | · | · | i | ·
Cc1cc(NS(=O)(=O)c2ccc(NC(=O)COc3ccc(Br)cc3)cc2)nc(C)n1 | -1% | -13% | ? | 18µM* | i | 24
CCCCCn1c(-c2ccc(OC)c(OC)c2)nc2ccccc21 | 14% | ? | · | · | ? | ·
CCN(CC)C(=O)C1CN2CCc3cc(OC)c(OC)cc3C2CC1OC(C)=O (stereo unspecified) | · | 4% | · | · | i | ·
COc1ccc(N(Cc2cccs2)C(=O)Nc2ccccc2)cc1 | 0% | · | · | · | · | ·
CN(C)c1nc(-c2cccnc2)nc2ccccc12 | 1% | · | · | · | · | ·
CCOC(=O)[C@]12CCC=C1N(Cc1cccc3ccccc13)C(=O)[C@H](CC(=O)NCCCOC)C2 | -1% | -1% | · | · | i | 22
Cc1ccc2c(c1)c(C)c(C)n2CC(O)CN1CCCCC1C (stereo unspecified) | 0% | -17% | ? | -1% | ? | ·
CCOc1cc(/C=N\NC(=O)Cc2ccccc2)ccc1OCC(=O)Nc1ccc(C)c(C)c1 | -1% | ? | -1% | 15µM* | · | 18
COc1ccc(S(=O)(=O)N2CCOCC2)cc1NC(=O)COC(=O)CCOc1ccc(C)cc1 | 0% | 0% | 0% | -1% | i | 4
COc1ccc(-c2ccc(C#N)c(SCC(=O)Nc3sc4c(c3C#N)CCC4)n2)cc1 | 1% | -2% | 3.3µM* | ? | i | -2
CSc1ccccc1-c1nnc(NC(=O)Cc2ccccc2)o1 | 7% | -16% | -33% | 0% | i | -19
COc1ccccc1Cn1c(=S)[nH]c2ccc(F)cc2c1=O | 5% | -15% | -2% | 2% | i | -73*
CCC(C)Sc1cccc(-c2nc3ccc(C)cn3c2NC2CCCCC2)c1 (stereo unspecified) | ? | -16% | -28%[9.22 µM] | ? | i | -77*!
Cc1cccc(CN2CCN(C(=O)CCl)CC2)c1 | 0% | ? | ? | ? | · | -106*
CCc1ccc(S(=O)(=O)c2nnn3c2nc(NCc2cccs2)c2sccc23)cc1 | 2% | · | · | · | · | ·
COc1ccc(OC)c(-n2cnc3cc(C(=O)NCCc4ccccc4)ccc32)c1 | 0% | 18% | · | · | i | ·
CCOc1ccc(/C=C/C(=O)c2ccccc2)cc1OC | -1% | 25% | ? | ? | ? | -103*
SMILES | PINK1 modulator | ATXN2 expr inh | SW480 rerep | MCF10A rerep | S2 tox | IL-1B inflam inh
COc1ccc2cc(C#N)c(SCC(=O)Nc3nonc3C)nc2c1 | ? | 16% | ? | -16% | i | -13
COc1c(Cl)cc(Cl)cc1/C=N/NC(=O)c1nnn(-c2nonc2N)c1CN1CCC(C)CC1 | 5% | -8% | ? | 5.8µM* | i | -17
Cc1ccc(S(=O)(=O)NCCC(=O)N2CCC(Cc3ccccc3)CC2)cc1 | 0% | -9% | 0% | ? | i | 0
c1ccc(Oc2nc(-c3ccccn3)nc3ccccc23)cc1 | 16% | ? | 21µM* | ? | i | ?
Cc1cc(Nc2cccc(C(F)(F)F)c2)nc2ccc(NC(=O)c3cccnc3)cc12 | 0% | ? | · | · | 18µM* | ·
C/C(=N\Nc1nc2ccccc2[nH]1)c1cc2ccccc2o1 | 4% | 10% | -1% | ? | · | -95*
CO[C@H]1C[C@H](O[C@H]2[C@H](C)O[C@@H](O[C@@H]3/C(C)=C/C[C@@H]4C[C@@H](C[C@]5(C=C[C@H](C)[C@@H](C6CCCCC6)O5)O4)OC(=O)[C@@H]4C=C(C)[C@@H](O)[C@H]5OC/C(=C\C=C\[C@@H]3C)[C@]54O)C[C@@H]2OC)O[C@@H](C)[C@@H]1O | · | · | · | · | 3.2µM* | ·
Cc1cc(C)cc(NC(=S)NCCSc2ccc(Cl)cc2)c1 | 2% | ? | 0% | 21µM* | i | -202*
O=C(Nc1ccccc1)Nc1ccc(-c2ccc(C(=O)[C@H]3CCC[C@H]3C(=O)O)cc2)cc1 | · | 26% | · | · | · | ·
Cc1ccsc1C(=O)N(Cc1cc2cc3c(cc2nc1N1CCOCC1)CCC3)CC1CCCO1 (stereo unspecified) | 0% | · | · | · | i | ·
Cc1ccc(C)c(OCCC(=O)OCC(=O)Nc2ccc(Cl)cn2)c1 | 4% | 0% | 18µM* | -1% | i | 43
CCOc1ccc(OCC)c(NC(=O)Cn2nc(CC)n3c(cc4sccc43)c2=O)c1 | -2% | · | · | · | · | ·
Cc1cc(Nc2ccccc2Cl)c2ccccc2n1 | 2% | ? | -1% | ? | i | -96*
CC(=O)c1ccc(NC(=O)CCc2c(C)nn(-c3ccc4nnc(C)n4n3)c2C)cc1 | 0% | · | · | · | · | ·
CC(C)C[C@H]1CN(CCCC[C@H]2CNC(=O)C(=O)N2CC2CCCCC2)C(=O)C(=O)N1Cc1ccccc1 | 0% | 22% | · | · | i | -72*
N=c1ccn(CC(=O)c2ccc(-c3ccccc3)cc2)cc1 | ? | 3µM* | -6% | 7% | i | -69*
c1ccc(N2CC3COc4ccccc4C3=N2)cc1 (stereo unspecified) | -1% | 84% | 15µM* | 13µM* | · | 48
COC(=O)C1CCN(Cc2ccc3c(c2)CN(C(=O)c2cc(C)nc(C)n2)CCO3)CC1 | -1% | · | · | · | i | ·
Cc1ccc2c(c1)C(=O)C(=O)N2c1ccc(Cl)cc1 | 3% | -1% | 10% | 1% | i | -2
Cc1csc(SCC(=O)NCC2Cc3cc(-c4cncnc4)ccc3O2)n1 (stereo unspecified) | -1% | · | · | · | i | ·
O=C(Nc1ccc(Cl)cn1)c1ccc(-c2ccc(Cl)c(Cl)c2)o1 | ? | ? | 1% | 18µM* | ? | -3

Screens from PubChem BioAssay.
